From PubChem BioAssay AID1159580 (chemical genetic matrix, 2015)
Several values for one entry are separate records, joined by “and”; a condition that tells them apart may be missing. Equal entries are not always repeated. Among all 5,500 compounds or so, about 2,000 (36%) were called active. Inconclusive results (about 18%) are left out. Cut-off read from the data, not from the text of the source: active = normalized growth mostly below about 0.91 (no sharp cut-off); inconclusive = no clear call, values can overlap the other calls; inactive = mostly above about 0.92. The list shows a part of the results.

Assay: chemical genetic growth profiling, strain panel (AID 1159580);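 note: tested at 20 µM; growth read once vehicle control cultures reached saturation at 30 °C; 1 = growth at the plate median or of vehicle wells; lower values mean less growth of the strain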
Details: S. cerevisiae deletion strains, growth OD

Measured: normalized growth

CC(C)(C)NC[C@@H](O)COc1nsnc1N1CCOCC1
inactive: locus YAL021C, strain ccr4, active compounds read low 1.02 | locus YAL026C, strain drs2, active compounds read low 1.01 | locus YAL030W, strain snc1, active compounds read low 1.02 | locus YBL061C, strain skt5, active compounds read low 1.01 | locus YBR009C, strain hhf1, active compounds read low 1.01 | locus YBR021W, strain FUR4, active compounds read low 1 | locus YBR023C, strain chs3, active compounds read low 1 | locus YBR171W, strain sec66, active compounds read low 1.03 | locus YBR229C, strain ROT2, active compounds read low 0.977 | locus YBR231C, strain swc5, active compounds read low 1.02 | locus YBR279W, strain paf1, active compounds read low 1.01 | locus YCL011C, strain gbp2, active compounds read low 1.02 | locus YCL016C, strain dcc1, active compounds read low 1.01 | locus YCL029C, strain bik1, active compounds read low 0.978 | locus YCL069W, strain vba3, active compounds read low 1.01 | locus YCR088W, strain abp1, active compounds read low 1.02 | locus YDL005C, strain med2, active compounds read low 1.02 | locus YDL035C, strain GPR1, active compounds read low 1.02 | locus YDL040C, strain nat1, active compounds read low 1.01 | locus YDL074C, strain BRE1, active compounds read low 0.985 | locus YDL101C, strain DUN1, active compounds read low 0.99 | locus YDL185W, strain tfp1, active compounds read low 0.977 | locus YDL192W, strain arf1, active compounds read low 0.994 | locus YDR001C, strain nth1, active compounds read low 1.01 | locus YDR069C, strain doa4, active compounds read low 1.01 | locus YDR101C, strain arx1, active compounds read low 0.95 | locus YDR137W, strain rgp1, active compounds read low 1.02 | locus YDR150W, strain NUM1, active compounds read low 0.99 | locus YDR159W, strain sac3, active compounds read low 1 | locus YDR162C, strain NBP2, active compounds read low 1.02 | locus YDR195W, strain ref2 1.03 | locus YDR297W, strain sur2, active compounds read low 1.02 | locus YDR318W, strain mcm21, active compounds read low 1 | locus YDR334W, strain swr1, active compounds read low 1.02 | locus YDR335W, strain msn5, active compounds read low 1.02 | locus YDR388W, active compounds read low 0.99 | locus YDR392W, strain spt3, active compounds read low 0.973 | locus YDR502C, strain sam2, active compounds read low 0.994 | locus YEL003W, strain gim4, active compounds read low 1.02 | locus YEL037C, strain rad23, active compounds read low 1.01 | locus YEL061C, strain CIN8 (second series), active compounds read low 1.02 | locus YEL061C, strain CIN8, active compounds read low 0.996 | locus YER015W, strain faa2, active compounds read low 1 | locus YER016W, strain bim1, active compounds read low 0.994 | locus YER110C, active compounds read low 0.974 | locus YER111C, strain swi4, active compounds read low 1.02 | locus YER155C, strain BEM2 (second series), active compounds read low 1.01 | locus YER155C, strain BEM2, active compounds read low 0.987 | locus YER167W, strain BCK2, active compounds read low 0.986 | locus YFR010W, strain ubp6, active compounds read low 1.02 | locus YGL078C, strain dbp3, active compounds read low 1 | locus YGL086W, strain mad1, active compounds read low 0.966 | locus YGL167C, strain pmr1, active compounds read low 1.02 | locus YGL173C, strain kem1, active compounds read low 1.02 | locus YGL227W, strain vid30, active compounds read low 1.01 | locus YGL240W, strain doc1, active compounds read low 1.02 | locus YGL248W, strain PDE1, active compounds read low 1 | locus YGL253W, strain hxk2, active compounds read low 1.02 | locus YGR078C, strain PAC10, active compounds read low 1 | locus YGR135W, strain pre9, active compounds read low 1 | locus YGR252W, strain gcn5, active compounds read low 1.08 | locus YHR013C, strain ard1, active compounds read low 1.02 | locus YHR027C, strain rpn1, active compounds read low 1.01 | locus YHR030C, strain SLT2, active compounds read low 0.997 and 0.975 | locus YHR079C, strain IRE1 (second series), active compounds read low 0.983 | locus YHR079C, strain IRE1, active compounds read low 0.973 | locus YHR094C, strain hxt1, active compounds read low 0.974 | locus YHR129C, strain ARP1, active compounds read low 1 | locus YHR142W, strain chs7, active compounds read low 1.03 | locus YHR200W, strain rpn10, active compounds read low 1 | locus YIL066C, strain RNR3, active compounds read low 0.985 | locus YIL073C, strain SPO22, active compounds read low 1.01 | locus YIL125W, strain kgd1, active compounds read low 0.981 | locus YIR030C, strain dcg1, active compounds read low 1 | locus YJL092W, strain hpr5, active compounds read low 1.01 | locus YJL095W, strain BCK1 (second series), active compounds read low 1.02 | locus YJL095W, strain BCK1, active compounds read low 1.01 and 0.975 | locus YJL115W, strain asf1, active compounds read low 1.01 | locus YJL129C, strain trk1, active compounds read low 1.02 | locus YJL134W, strain LCB3, active compounds read low 0.985 | locus YJL154C, strain vps35, active compounds read low 1.02 | locus YJL164C, strain tpk1, active compounds read low 1.01 | locus YJL166W, strain qcr8, active compounds read low 1.01 | locus YJL168C, strain set2, active compounds read low 0.984 | locus YJL187C, strain SWE1 (second series), active compounds read low 0.99 | locus YJL187C, strain SWE1, active compounds read low 1.02 | locus YJR043C, strain POL32, active compounds read low 1.03 | locus YJR066W, strain TOR1, active compounds read low 0.929
